Data published in publication PMC7819943, “Rice protein-binding microarrays: a tool to detect cis-acting elements near promoter regions in rice”.
Whole data set: some 39,000 sequences, median “fluorescence intensity (a.u.)” near 4,300, cut for the highest 2% near 39,000. The full list was thinned out, with the highest values kept by preference.

What follows are sequences tested against T1, OsSMF1 (Oryza sativa, UniProt Q6ZLB0 1-436) (assay: protein-binding microarray (RPBM); PBS, 2% BSA, 51.3 ng/ul salmon testes DNA, 50 uM zinc acetate, 200 nM TF, 25 C, 1 h; high values mean tight binding). Details: protein: recombinant; tags: N-terminal polyhistidine and DsRed monomer fusion (pET32a); chain copies: 2; label: CyDye5-dUTP incorporated in the synthesized complementary strand; 3' TTTTT single-stranded linker to array surface; dsDNA, one strand shown.
T1 sequence: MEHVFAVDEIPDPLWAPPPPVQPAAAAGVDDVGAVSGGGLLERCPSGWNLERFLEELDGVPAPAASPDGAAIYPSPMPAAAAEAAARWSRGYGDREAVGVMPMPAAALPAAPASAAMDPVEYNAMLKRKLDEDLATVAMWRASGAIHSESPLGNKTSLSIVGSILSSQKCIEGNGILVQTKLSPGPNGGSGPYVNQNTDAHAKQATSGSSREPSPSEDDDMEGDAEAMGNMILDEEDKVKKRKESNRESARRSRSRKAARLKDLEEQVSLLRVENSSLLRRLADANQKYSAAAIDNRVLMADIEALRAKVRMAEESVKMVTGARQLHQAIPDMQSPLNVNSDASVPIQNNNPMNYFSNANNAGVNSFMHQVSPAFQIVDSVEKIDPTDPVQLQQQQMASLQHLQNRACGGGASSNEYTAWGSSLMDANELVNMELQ
How it was run: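 Using Ni–NTA, transcription factors fused N-terminally to polyhistidine and DsRed were purified after expression in E. coli BL21-CodonPlus. These were incubated at 200 nM with a blocked, double-stranded custom Agilent array for 1 h at 25 °C in a buffer containing 50 µM zinc acetate, and the array was washed. The binding signal is per-feature fluorescence intensity (arbitrary units) on an Axon 4000B scanner.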
“TCTTTAGTCCCGGTTCCTATTTAAACCGGGATTATTGTGGCGGAGTCACCTAGTGCAG” was tested, and the binding signal was 47900 fluorescence intensity (a.u.). With “AACTTCTCAATGTGTGGCCCCGAGCTGTGGCTTCACAGCTCGGAGTCACCTAGTGCAG” the binding signal was 63300 fluorescence intensity (a.u.). For “TCTTGCCTTCTTGCCCTCCACACTGTCCACGTCTCTCCAACGGAGTCACCTAGTGCAG”, the binding signal was 4650 fluorescence intensity (a.u.). For “ACTCCCCTCCCCGCCACGTCGCCATTCTTCCCGCTCCTGACGGAGTCACCTAGTGCAG”, the binding signal was 11800 fluorescence intensity (a.u.). For “TGATTGTGACACTAGCACGACGCACTTTCCTCTATATACACGGAGTCACCTAGTGCAG”, the binding signal was 3630 fluorescence intensity (a.u.). In the case of “TACAGTATGTTGTGGAAGGCCTTTGAATTATATTGCATTACGGAGTCACCTAGTGCAG”, the binding signal is reported as 49000 fluorescence intensity (a.u.). For “CCCATGGCGTGCCACTCCGGCGGTCCGGCCGCCACGTCAGCGGAGTCACCTAGTGCAG”, the binding signal was 38500 fluorescence intensity (a.u.). For “TGCACGCTGCGGCGTACGTCGCGTGCGCACACGGGAATTTCGGAGTCACCTAGTGCAG”, the binding signal was 3190 fluorescence intensity (a.u.). For “CCAGTACATTTTGTACTACTACTTCGAACGGGCATGGTCGCGGAGTCACCTAGTGCAG”, the binding signal was 29700 fluorescence intensity (a.u.). With “CACAACTTTTGATTTCAGGACATATGTGTTCAGCTTTCCTCGGAGTCACCTAGTGCAG” the binding signal was 3370 fluorescence intensity (a.u.). With “AGATCCCGAATTCGTGCCACGTGATCTGCCGTCGTGTATTCGGAGTCACCTAGTGCAG” the binding signal was 6050 fluorescence intensity (a.u.). In the case of “CCACCATGGCATGCCACGTCAACACACAGAGTGGGTTGGACGGAGTCACCTAGTGCAG”, the binding signal is reported as 17900 fluorescence intensity (a.u.). For “AAATGTTATGAGTACGATGACACATTAAAACACAGTCATTCGGAGTCACCTAGTGCAG”, the binding signal was 4650 fluorescence intensity (a.u.). With “GCTCGCCTTTTATCGCAGCCAAAGCCATGAAATTTCCCCACGGAGTCACCTAGTGCAG” the binding signal was 27500 fluorescence intensity (a.u.). With “ACCTGTATTTGTCATTATTTAGTGGACTCTGCTTAGTTCTCGGAGTCACCTAGTGCAG” the binding signal was 3390 fluorescence intensity (a.u.). For “AACTTCAATTTCAAATAACAGGGTCAAATAAACAAACCTACGGAGTCACCTAGTGCAG”, the binding signal was 4590 fluorescence intensity (a.u.). With “CCACGCGGACACTGACACGTCATCATCGTGTTCGTTTCCTCGGAGTCACCTAGTGCAG” the binding signal was 39300 fluorescence intensity (a.u.). In the case of “TCCCCTCGCGGCGAACGCGCGCGCGCAACGAGAAGCCAAGCGGAGTCACCTAGTGCAG”, the binding signal is reported as 3200 fluorescence intensity (a.u.). For “CCCAGCCCGGCGTCCCCTTCTCGGCTTCCTCCTCCACCATCGGAGTCACCTAGTGCAG”, the binding signal was 4100 fluorescence intensity (a.u.). In the case of “TCCTCCAGATGTTACAGTCTCCGAATTTCAGTGATGTCACCGGAGTCACCTAGTGCAG”, the binding signal is reported as 11800 fluorescence intensity (a.u.). “AAAGAACGCAGCCTTAGAAGGAGACAGCTCATGGAGCAAGCGGAGTCACCTAGTGCAG” was tested, and the binding signal was 5000 fluorescence intensity (a.u.). For “GTAGAATTATAAAATATATTGTGTACACAATAGGTTTATGCGGAGTCACCTAGTGCAG”, the binding signal was 3330 fluorescence intensity (a.u.). With “AGCGTCGCGCCGCGCCACGCCACGCCACGCCACCCCACCACGGAGTCACCTAGTGCAG” the binding signal was 5830 fluorescence intensity (a.u.). In the case of “GGGGTGCTTCACAAATCCCCTTGCGTACATGAGGTGTTTTCGGAGTCACCTAGTGCAG”, the binding signal is reported as 3320 fluorescence intensity (a.u.). In the case of “TGCGCGTCCTGCTCGCCGCTGCCCTCGCTGAGGAGCTCTCCGGAGTCACCTAGTGCAG”, the binding signal is reported as 63600 fluorescence intensity (a.u.). With “TGAAAATCGCATACTAATTAGCTATTAGTCATGAGCTCTTCGGAGTCACCTAGTGCAG” the binding signal was 3590 fluorescence intensity (a.u.). With “GCCATGCATCCATACACGTCTACACTCTACACCCATTAACCGGAGTCACCTAGTGCAG” the binding signal was 4850 fluorescence intensity (a.u.). In the case of “GCCTCTCCTTGCTTGCGTGCTCACTGTCGCTGACTGCTCTCGGAGTCACCTAGTGCAG”, the binding signal is reported as 4650 fluorescence intensity (a.u.). For “TTGATGGAGATGGGAGTTGGTGCGGATGTCCTTGTCGCCCCGGAGTCACCTAGTGCAG”, the binding signal was 3200 fluorescence intensity (a.u.). With “GGTGCAGTTCATCATATGTGTTAGACTAATTGAGTAATTGCGGAGTCACCTAGTGCAG” the binding signal was 36500 fluorescence intensity (a.u.). In the case of “AAGGTAGAGTCAAATAGAAGCTCTATATCATGTAGACACTCGGAGTCACCTAGTGCAG”, the binding signal is reported as 3360 fluorescence intensity (a.u.). For “GAATACCAAGAACGACGTCATACAAGACTGACGTGCGGTCCGGAGTCACCTAGTGCAG”, the binding signal was 5690 fluorescence intensity (a.u.). For “AGAAATTGAATTGCTTGCTACAGAGAAGCTAGAAGAGTTTCGGAGTCACCTAGTGCAG”, the binding signal was 64800 fluorescence intensity (a.u.). In the case of “CATAATTTTAGGTATCGCTAGGATTTAATTTACACTGTAGCGGAGTCACCTAGTGCAG”, the binding signal is reported as 3370 fluorescence intensity (a.u.). For “GGTGATTGCATTTGCTGATGTCAGGTATGCCTATTATATTCGGAGTCACCTAGTGCAG”, the binding signal was 14700 fluorescence intensity (a.u.). In the case of “TATGTATGAATGACAACACCGCCACGTCAGCGCCACGTCACGGAGTCACCTAGTGCAG”, the binding signal is reported as 50400 fluorescence intensity (a.u.). For “GGCAAACCAGTAACTAGAAACCACGTTATTCAAAAGCATTCGGAGTCACCTAGTGCAG”, the binding signal was 3940 fluorescence intensity (a.u.). For “GGCATGGGTATGGGTCATCACTACCCATGCCCGCTTTGCCCGGAGTCACCTAGTGCAG”, the binding signal was 4410 fluorescence intensity (a.u.). For “CGACTGAAGACTTGGACACGGTCAGTCTTTCTGCCGTGTTCGGAGTCACCTAGTGCAG”, the binding signal was 5080 fluorescence intensity (a.u.). For “TTCCCAAAAGGAGGCCCAATGAGAACTTGTATAGTCCTATCGGAGTCACCTAGTGCAG”, the binding signal was 19500 fluorescence intensity (a.u.). With “GCAGGCGTCGGTTTCGCGGCTGGCAGCGGCGGCTCGCTCACGGAGTCACCTAGTGCAG” the binding signal was 3200 fluorescence intensity (a.u.). In the case of “TCCAATCAGACGACTATTCCTATGTTTTACAATTCTCTATCGGAGTCACCTAGTGCAG”, the binding signal is reported as 51200 fluorescence intensity (a.u.).
